Experimental data: PubChem BioAssay AID651871 (Sanford-Burnham Center for Chemical Genomics, 2012)

Tested on: H9c2
Test: protection of cardiomyocytes from stress damage, SAR follow-up, cell-based, panel, H9c2 and HL-1, ATP luminescence, set 2 (AID 651871);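 also: cells exposed to stressor for 2 h before ATP readout; reference of the scale not given here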
Conditions: H9c2/HL-1 cardiomyocytes, H2O2 oxidative stress, with H2O2, run 2, at 39.5 µM (top of the series)

`COc1ccc2c(c1OC)C(=O)N1c3ccccc3C(=O)N(Cc3cccc(Cl)c3Cl)C21` (stereo unspecified) showed an activity (protection/inhibition) of 48.1%.
